# Compounds without any hit were thinned out: in the full panel of roughly 79,000, 15% have a hit. Values without a mark were called inactive. Active and inactive are the calls of the source. Cut-off read from the data, not from the text of the source: active = growth inhibition above about 70%; inactive = the rest.
# Tests used:
# [1] = NCI Yeast Anticancer Drug Screen. Data for the rad50 strain (AID 155);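 note: 0% = growth of vehicle-only cultures of the same strain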; settings: S. cerevisiae rad50 strain growth inhibition; at 50.0 µM; hits give high values
# Summary of the method: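 Vehicle-treated cultures provide the reference for the growth inhibition reported for compound-exposed, repair-deficient yeast.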
# [2] = NCI Yeast Anticancer Drug Screen. Data for the mec2-1 strain (AID 157); settings: S. cerevisiae mec2-1 strain, at 50.0 µM, hits give high values
# Summary of the method: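 Test agents were screened against the mec2-1 yeast strain, with defined DNA repair or cell cycle alteration. Growth was scored as inhibition against vehicle-only controls.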
# [3] = NCI Yeast Anticancer Drug Screen. Data for the sgs1 mgt1 strain (AID 161);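 note: 0% = growth of cultures given vehicle only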; settings: S. cerevisiae sgs1 mgt1 strain, at 50.0 µM, hits give high values
# Summary of the method: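 Genetically altered yeast, compound exposure, growth inhibition relative to vehicle.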
# [4] = NCI Yeast Anticancer Drug Screen. Data for the cln2 rad14 strain (AID 165);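 note: 0% = growth equal to vehicle treated cultures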; settings: S. cerevisiae cln2 rad14 strain, at 50.0 µM, hits give high values
# Summary of the method: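 Growth of compound-exposed yeast (cln2 rad14 genotype) measured and expressed as inhibition relative to vehicle.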
# [5] = NCI Yeast Anticancer Drug Screen. Data for the bub3 strain (AID 167); settings: S. cerevisiae bub3 mutant strain, at 50.0 µM, hits give high values
# Summary of the method: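 Mutant yeast screening strain plus compound; vehicle-treated cultures serve as the 0% inhibition reference.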
# [6] = NCI Yeast Anticancer Drug Screen. Data for the mlh1 rad18 strain (AID 175); settings: S. cerevisiae mlh1 rad18 strain growth inhibition; at 50.0 µM; hits give high values
# Summary of the method: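 In this whole-cell yeast screen, a strain with altered DNA damage repair is challenged with compound, and its growth is measured against matched vehicle-treated controls.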
SMILES,growth inhibition [1] [%],growth inhibition [2] [%],growth inhibition [3] [%],growth inhibition [4] [%],growth inhibition [5] [%],growth inhibition [6]
CNC(=O)c1nnn(Cc2ccc(OC)cc2)c1Cl,-8.05,-8.9,-14.7,-69,-1.3,-8.15%
CC1CCCC(CCO)CC1 (stereo unspecified),11.6,5.8,6.4,0.1,15.7,6.3%
C/C(=N/OC1=CC(=O)CC(C)(C)C1)c1ccccc1,1.8,0.8,0.3,-52.9,24.1,0.6%
Cc1cccc(C)c1NC(=O)CCC/C(CC(=O)c1ccc(F)cc1)=N\NC(=O)C(=O)NN,20.2,2.7,2.4,-32.1,-4.9,19.8%
O=C(O)CCCC(=O)c1ccccc1,5,-8.65,4.85,-9.05,-5.9,20.1%
Cc1cn(C2CC(O)C(CO)O2)c(=O)nc1NCc1cccs1 (stereo unspecified),0.8,2,-8.55,-9.15,-4.55,2.95%
CCCNC1=C(C(=O)OCC)C(=O)CO1,-12.4,-20.7,3.55,15.6,-2.4,0.1%
C[C@@]12CCC(=O)C=C1CC[C@H]1C2CC[C@]2(C)C1CC[C@H]2C(=O)COC(=O)CCC(=O)O (stereo partly specified),-1.85,-7.8,21.1,-22.4,2.55,-33.7%
COc1cc2c(c(OC)c1OC)-c1ccc(S(C)(=O)=O)c(=O)cc1[C@@H](NC(C)=O)CC2,3.25,-7.1,3.2,4.7,-35,-44.4%
CNC(=O)OCC1=CC(=O)C=C(OC)C1=O,7.3,-14.9,18.4,14.4,2.45,9%
O=C(O)c1ccccc1SC1OC(=O)c2ccccc21 (stereo unspecified),-0.45,-8.75,2.35,-58.7,2.75,-1.45%
C=CCOC(=O)C(C)(C)OC(C)=O,13.9,5.9,10.8,3.15,2,-1.85%
COC(=O)c1c(O)c(C#N)c2[nH]c3ccccc3n2c1=O,-22.6,-16.6,-10.6,7.85,-4.4,-18.4%
COc1cccc(C)c1C(O)CC1CCCN1 (stereo unspecified),21.6,3.75,7.2,29.8,11.7,6.05%
C[C@]12CCC(=O)CC1CCCC2=O (stereo partly specified),9.9,-10.8,6.4,24.1,-6.7,19.8%
C/C(=N\n1c(-c2ccccc2)nc2ccccc2c1=O)c1ccc(C)cc1,5.25,7.8,-2.7,1.5,4.95,-1.75%
CC(=O)Oc1ccc2cc(NC(=O)c3ccccc3)c(=O)oc2c1,11.8,-2.85,-1.6,-62.4,-1.9,-3.35%
O=C(O)COc1ccccc1Cl,34.6,13.3,22.5,19.8,26.1,11.8%
S=C(Nc1ccccc1)Nc1nc(-c2ccccc2)c(N=Nc2ccccc2)s1,29.8,-1,4.05,10.1,12.9,2%
S=C(S)N1CCN(c2cccc(Cl)c2)CC1,40.2,16.1,58.5,44.7,47.1,70.5% (active)
Nc1ccc(-c2ccc(N=C(/C=N/O)NO)cc2)cc1,-7.05,-4.25,2.4,-46,12.2,-2.15%

SMILES,growth inhibition [1] [%],growth inhibition [2] [%],growth inhibition [3] [%],growth inhibition [4] [%],growth inhibition [5] [%],growth inhibition [6]
CCOC(=O)C(CCC(C)(C)SCc1ccccc1)(NC(C)=O)C(=O)OCC,25.8,-1.15,1.45,16.7,2.15,5.6%
O=C1CCC(c2nc3ccccc3o2)C(=O)N1 (stereo unspecified),-5.1,-20.5,-10.6,0.65,-11.2,-13.7%
N#Cc1cccc(NC(=O)c2ccc(C(=O)O)c(C(=O)c3ccc(C(=O)O)c(C(=O)Nc4cccc(C#N)c4)c3)c2)c1,-18.6,-9.7,-19,8.35,2,-20.8%
C=CCOC(=O)C(CC=C)C(C)=O (stereo unspecified),3.3,-21.9,-17.1,-5.05,-19.8,-11.4%
Cc1nc(N)nc(C)c1N=Nc1ccc(Br)cc1Br,41.2,4.5,20.5,5.05,0.6,15%
Nc1ccc(C2NC(=O)Cc3c2ccc2ccccc32)cc1 (stereo unspecified),9.8,9.7,7.45,-43.4,10.3,13.6%
CC(=O)OC12c3ccccc3-c3ccccc3C1C1C(=O)N(C)C(=O)C12Cl (stereo unspecified),-13.4,-22.2,-12.2,10.4,36.5,13.2%
COc1cc(Br)cc(OC)c1Oc1cc(OC)c(OC)c(OC)c1Br,45.8,12.4,36,2.4,10.8,24.9%
CCOC(=O)CNC(=O)NC,1.25,8.15,-6.75,-11.7,-6.25,38%
CCCCNC(=O)Nc1nc2ccccc2s1,25.3,2.15,11.5,38,-3,-1.7%
CN(C)CCCN1CC2C3CCCCC3=C3CCCCC3C2C1 (stereo unspecified),-15.4,0.6,-24.1,-16.9,1.85,-16.9%
COc1ccc(-c2cc(=O)c3ccc(C)nc3[nH]2)cc1,-18.9,-30.8,-40.4,-20.7,-16.1,-18.8%
OCCSC(SCCO)=C(SCCO)SCCO,9.85,-15.7,-1.55,-13.2,1.35,2.75%
CCCc1cc(C(=O)OC/C(C)=N/O)c2ccccc2n1,-8.15,0.7,11.3,-7.75,24.6,9.4%
O=C(N=c1ccc2nc(=O)[nH]n(O)c-2c1)C(F)(F)F,-12.1,5.5,-13.4,-10.3,-46.6,-32.7%
COc1cc(-c2c3c(cc4c2OCO4)CC(O)C(C(=O)O)C3)cc(OC)c1OC (stereo unspecified),40.9,-2.6,0.4,15.1,1.75,5.6%
Cc1nc(NS(=O)(=O)c2ccc(N)cc2)nc(C)c1Br,-9.75,-9.55,4.1,-52,-14.7,-15.1%
O=C(COC(=O)c1ccccc1)c1ccc(-c2ccccc2)cc1,-3.25,16.3,11.8,30.4,14.2,11.7%
COc1ccc(C=O)c(NC(=O)C(C)(C)C)c1,37.4,23.9,9.8,1.7,23.2,-13.7%
Cc1cc(=O)oc2c(C)c3oc4c(c3cc12)CN(C)CC4,26.9,10.9,25.4,20,13.9,25.8%
